These results are taken from PubChem BioAssay.

Values without a mark were called inactive. No rule for the calls is given here.

One may read the inhibition as the share of the control response that was lost under treatment.

The target in this experiment is Pantothenate synthetase (Mycobacterium tuberculosis (strain ATCC 25618 / H37Rv)) (UniProt P9WIL5). The experiment in a line: Coupled enzyme confirmation of inhibitors against recombinant Mtb PanC (AID 375).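 Also: 0% = full reaction with vehicle and 100% = no enzyme background.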 The note with it: coupled enzyme assay; at 10 µM, active compounds read high.
Chain of Pantothenate synthetase (Mycobacterium tuberculosis (strain ATCC 25618 / H37Rv)) (P9WIL5 whole entry, looked up): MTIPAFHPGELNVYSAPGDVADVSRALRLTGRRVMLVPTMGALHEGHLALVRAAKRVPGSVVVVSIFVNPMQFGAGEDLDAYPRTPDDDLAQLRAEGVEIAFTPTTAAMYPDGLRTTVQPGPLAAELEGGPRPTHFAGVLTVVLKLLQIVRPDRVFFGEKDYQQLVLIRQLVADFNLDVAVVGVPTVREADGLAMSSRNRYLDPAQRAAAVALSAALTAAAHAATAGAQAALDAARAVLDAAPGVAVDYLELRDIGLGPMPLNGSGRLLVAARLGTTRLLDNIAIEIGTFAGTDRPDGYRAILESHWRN
Turning to `CC1CN(S(=O)(=O)c2cccc(C(=O)OCc3cc(=O)oc4cc(O)ccc34)c2)CC(C)O1` (stereo not given), the inhibition was 7%.

Consider `COc1cc(C2=NOC(C(=O)NCc3ccc(F)cc3)C2)cc(OC)c1OC` (stereo not given), for which the inhibition was 0%.

Turning to `O=C(NCCCNC1CCCCC1)c1ccc(/C=N/O)nc1`, the inhibition was 0%.

`Cc1ccc(-c2noc(CCC(=O)NCC3CCN(Cc4cccc(C)c4)CC3)n2)cc1`: the inhibition was 8%.

Turning to `COc1nc(NCCc2ccc(OC)c(OC)c2)nc(NC(C)(C)CO)n1`, the inhibition was 0%.

For `Cc1ccc(N2C(=O)c3oc4ccccc4c(=O)c3C2c2cccc(O)c2)nc1` (stereo not given), the inhibition is 0%.

`CCOC(=O)C1C2C=CC3(CN(c4cccc(Cl)c4)C(=O)C13)O2` (stereo not given): the inhibition was 0%.

As to `CC(C)CCNC(=O)CCNS(=O)(=O)c1ccc(Cl)cc1`, the inhibition is 0%.

As to `CCOC(=O)Cn1ncc(-c2ccccc2)c1N`, the inhibition was 6%.

On to `CCOC(=O)N1CCN(C(=O)COc2ccc(Br)cc2Cl)CC1`, for which the inhibition was 0%.

Regarding `O=C(NCC1CCCO1)C1CCN(c2ccc(S(=O)(=O)N3CCCC3)cc2)CC1` (stereo not given), the inhibition is 0%.

Turning to `CC1CCCC(N2CCN(C(=O)c3ccc(F)cc3)CC2)C1` (stereo not given), the inhibition was 0%.

As to `Cc1cccc(NC(=O)CC2CCC2)c1`, the inhibition was 0%.

As to `CCN(CC)c1ccc(NC(=O)CN2C(=O)CC(C)(C)S(=O)(=O)c3ccccc32)c(C)c1`, the inhibition is 0%.

As for `CCCc1cc(=O)[nH]c(=S)[nH]1`, the inhibition was 3%.

`COC(=O)c1c(C#N)c(N)nc2c1CCC2`: the inhibition is 7%.

With `CC(C)(C)NC(=O)C(Cc1ccccc1)NS(=O)(=O)c1cccc2nsnc12` (stereo not given), the inhibition is 0%.

For `O=C(c1csc2ccccc12)n1cccn1`, the inhibition was 0%.

Consider `Cc1ccc(NC(=O)CCN2CCc3ccccc3C2)cc1`, for which the inhibition was 0%.

As for `COc1ccc(-c2ccc(CCC(=O)O)n2NC(=O)c2cccs2)cc1`, the inhibition is 0%.

As for `CCOC(=O)CCNC(=O)Nc1ccc2nc(C)n(Cc3ccccc3Cl)c(=O)c2c1`, the inhibition is 5%.

Take `O=C(Nc1nc(-c2ccc(S(=O)(=O)N3CCCC3)cc2)cs1)C1COc2ccccc2O1` (stereo not given): the inhibition was 0%.

Take `CC(=Nc1cccc(O)c1)c1sc2ccccc2c1O`: the inhibition is 0%.

On to `O=C(CN1CCOCC1)N1CCN(C(=O)CN2CCOCC2)CC1`, for which the inhibition is 6%.

With `Cn1c(C(=O)NCC2CCCO2)cc2c(=O)[nH]c3ccccc3c21` (stereo not given), the inhibition is 8%.

In the case of `Cc1ccc(CCSCC(=O)O)cn1`, the inhibition is 0%.

On to `CC(C)CCNC(=O)NC(=O)CN1C(=O)NC2(CCCCC2)C1=O`, for which the inhibition was 2%.

For `O=C(CCN1CCN(CCO)CC1)Nc1ccc(OCc2ccccc2)cc1`, the inhibition was 6%.

`Cc1occc1C(=O)Nc1cccnc1`: the inhibition was 16%.

As for `OCCNCCCCOc1ccccc1F`, the inhibition was 0%.

Turning to `Cc1ccccc1-c1nc(Cc2ccccc2)no1`, the inhibition is 1%.

For `CCOC(=O)c1c(C)n(C)c2c(C)cc(O)c(OC(C)=O)c12`, the inhibition is 0%.

Take `O=C(CSc1nnc(Cc2cccs2)n1Cc1ccco1)Nc1cccc(Cl)c1`: the inhibition is 0%.

Regarding `O=C(Cn1cccc1)N1CCN(C(c2ccccc2)c2ccccc2)CC1`, the inhibition is 13%.

Take `CCOC(=O)CNC(=O)CSc1ncnc2c1cnn2Cc1ccccc1`: the inhibition is 0%.

Turning to `Cc1ccc(C)c(OCCCC(C)(C)C(=O)O)c1`, the inhibition was 0%.

Consider `CCOC(=O)c1ccc(COC(=O)c2cc3ccccc3oc2=O)o1`, for which the inhibition is 0%.

Take `Cc1cc(NC(=O)c2cccc(S(=O)(=O)N3CC(c4ccccc4)CC3=O)c2)no1` (stereo not given): the inhibition was 2%.

On to `O=C(NCc1ccco1)c1cc2c(s1)CSC2`, for which the inhibition is 0%.

As to `COc1ccc(NC(=O)N2CCN(c3nc(-c4cccc(OC)c4)cs3)CC2)cc1`, the inhibition is 0%.
